Screening data from PubChem.
TDP1 cell CPT: growth inhibition of DT40 Tdp1-/-;hTDP1 cells with camptothecin (screen for TDP1 inhibitors); chicken DT40 Tdp1-/-;hTDP1 cells + 20 nM CPT, ATP luminescence, 48 h; Potency, µM (titrated, usually from 46.2 µM), without a hit: at the top dose activity change, negative = growth inhibition, usual class: inhibitors; 420,000 tested, 12% active; AID 686979; note: potency is the fitted concentration of half-maximal effect; nearly all actives have a fitted effect of over 55% in size
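Chicken DT40 Tdp1-/- cells complemented with human TDP1, 400 cells/well, exposed to compounds plus 20 nM camptothecin for at least 48 h at 37 C; viability read as ATP content by CellTiter-Glo luminescence.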
DT40 TDP1 no CPT: qHTS for Inhibitors of human tyrosyl-DNA phosphodiesterase 1 (TDP1): qHTS in cells in absence of CPT | DT40 Tdp1-/- hTDP1 cells, no CPT, ATP luminescence, 48 h | Potency, µM (top dose mostly 46.2 µM), inactives show at the highest dose activity change, negative = growth inhibition, actives largely listed as inhibitors | 420,000 tested, 15% active; note: potency is the fitted concentration of half-maximal effect; nearly all actives have a fitted effect of over 55% in size
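Chicken DT40 Tdp1-/- cells stably complemented with human TDP1 were seeded at 400 cells/well with DMSO in place of 20 nM camptothecin. After compound pinning, cells grew at least 48 hr at 37 °C; viability read by CellTiter-Glo luminescence.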
RORg inh: blocks mouse ROR gamma transcriptional activity. P51450. Drosophila S2 Gal4-RORgamma UAS-luciferase reporter, 20 h. Potency, µM (highest dose often 53.6 µM), for inactives: at the top dose activity change, negative = inhibition, hits mostly inhibitors. 310,000 tested, 5.4% active; note: potency is the fitted concentration of half-maximal effect; nearly all actives have a fitted effect of over 60% in size
Target sequence (P51450 whole entry, looked up, the tested form may be a part): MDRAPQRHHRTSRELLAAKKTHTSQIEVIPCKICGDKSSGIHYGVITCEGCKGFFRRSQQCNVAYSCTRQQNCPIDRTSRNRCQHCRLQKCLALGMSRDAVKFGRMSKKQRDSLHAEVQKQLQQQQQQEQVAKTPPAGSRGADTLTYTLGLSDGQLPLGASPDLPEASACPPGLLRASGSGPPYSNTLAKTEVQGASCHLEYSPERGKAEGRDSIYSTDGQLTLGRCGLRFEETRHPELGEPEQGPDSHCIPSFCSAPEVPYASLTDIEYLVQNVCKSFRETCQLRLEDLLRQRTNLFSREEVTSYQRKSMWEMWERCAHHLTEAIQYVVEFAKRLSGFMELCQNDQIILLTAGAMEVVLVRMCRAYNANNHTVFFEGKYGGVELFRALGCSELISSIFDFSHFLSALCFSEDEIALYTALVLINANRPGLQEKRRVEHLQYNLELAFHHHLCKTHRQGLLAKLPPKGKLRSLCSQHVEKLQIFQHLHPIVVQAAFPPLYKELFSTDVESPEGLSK
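In this cell-based reporter format, copper sulfate (700 uM final) drives Gal4–ROR gamma fusion expression from a metallothionein promoter in Drosophila Schneider cells; compounds preincubated 1 hr, reporter read after 20 hr at ambient temperature.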
ELG1 repair inh: inhibitors of ELG1-dependent DNA repair in HEK293T cells; 330,000 tested, 2.3% active; HEK293T ELG1-luciferase reporter, luminescence, 16 h; DNA damage induced by 5-fluorouridine; Potency, µM (highest dose often 46.1 µM), without a hit: top-dose activity change, negative = inhibition, actives largely listed as inhibitors; note: potency is the fitted concentration of half-maximal effect; nearly all actives have a fitted effect of over 55% in size
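Quantitative HTS, concentration-response format. 2,000 cells/well co-treated with 5-fluorouridine and compound, 16 hr in 5% CO2 at 37 °C; ONE-Glo luminescence read after 30 min.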
IL-1B inflam inh: inhibitors of inflammasome signaling (IL-1 beta secretion). 360,000 tested, 4.7% active. activity change, % at 57.5 µM. THP-1 LPS/ATP IL-1B secretion, AlphaLISA, 16 h; stronger effect = lower value. AID 743279; in the data active = activity change below about -50%; inconclusive = mostly about -30% to -49%
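Secreted IL-1B measured by AlphaLISA bead assay after 16 h compound exposure of THP-1 cells; compounds (final up to 57.5 uM) added 1 h before LPS (250 ng/mL) and ATP (1.25 mM) stimulation; lower signal means less secretion.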
VP16 counter: inhibits Gal4-VP16 luciferase reporter, ROR gamma counter-screen; Drosophila S2 Gal4-VP16 UAS-luciferase, luminescence, 20 h; Potency, µM (top dose mostly 53.6 µM), inactives show top-dose activity, negative = inhibition, usual class: inhibitors; 310,000 tested, 3.5% active;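 note: Gal4-VP16 expression switched on by copper sulfate through the metallothionein promoter; potency is the fitted concentration of half-maximal effect; nearly all actives have a fitted effect of over 50% in size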
Active calls of the source: *; u = inconclusive; x = no result shown; [ ] = dose if it differs, or a comment. A selection: hits, their analogues and other compounds. The true share with any hit is near 21%. Unless noted, calls come from the whole dose curve; as a rule, active = well fitted curve in the direction sought with a large enough effect; inconclusive = small, poorly fitted or top-dose-only effect, or another doubt; inactive = no such curve, though single readings can be large; an effect the other way counts as inactive or inconclusive. % is set by controls: 0 for no effect and ±100 for the full control effect.

SMILES	TDP1 cell CPT	DT40 TDP1 no CPT	RORg inh	ELG1 repair inh	IL-1B inflam inh	VP16 counter
CCOc1ccccc1CNCc1cccn1-c1nnc(N2CCN(c3ccccc3)CC2)s1	5.8µM*	3.3µM*	x	x	x	x
CC(C)COC(=O)N1CCCCC1c1cc(C(=O)NC(C)C)no1 (configuration not stated)	u	-21%	x	x	-14	x
N#CCC(=O)Nc1ccc(C(=O)OCC(=O)NC2CCCc3ccccc32)cc1 (configuration not stated)	-10%	-3%	x	-7%	5	x
Cc1ccc(NC(=O)c2nc[nH]c2C(=O)N[C@@H](C)C(=O)OC(C)(C)C)cc1	u	u	6.3µM*	-1%	-23	u
Brc1ccc(-c2nnc(-c3cccc(Br)c3)o2)cc1	-4%	-21%	22%	11%	18	-21%
O=C(O)CCN(CC(=O)c1ccc(Cl)cc1)S(=O)(=O)c1ccc([N+](=O)[O-])cc1	4%	1%	x	7%	-13	x
CCOc1ccc(-c2nc(CSCC(=O)NCc3ccco3)c(C)o2)cc1	u	u	-38%	7.3µM*	u	25µM*
C#CCNC(=O)C[C@@H]1C[C@@]2(C(=O)OC)CCCCC=C2N(Cc2ccc3c(c2)OCO3)C1=O	-2%	u	x	x	11	x
COc1cc2c(cc1OC)C(C)N(C(=O)c1cccc([N+](=O)[O-])c1)CC2 (configuration not stated)	u	u	u	18µM*	-53*	-7%
CC(=O)Nc1ccn(C2OC(C(COC(C)=O)NC(=O)C(C)NC(=O)OC(C)(C)C)C(OC(C)=O)C2OC(C)=O)c(=O)n1 (configuration not stated)	x	x	-11%	x	x	-6%
Cc1ccc(-c2nnc(SCC(N)=O)nc2-c2ccc(C)cc2)cc1	u	u	-73%	-5%	11	-5%
CN(C)C(=O)CCc1ccc2c3c([nH]c2c1)[C@]1(CCc2ccccc2)[C@@H](C(=O)N2CCCCC2)C[C@H](CC(=O)NCc2ccco2)C(=O)N1CC3	-13%	u	x	12%	-22	x
S=C(NCC1CCCO1)N1CCN(c2nc(-c3ccc(Cl)cc3)cs2)CC1 (configuration not stated)	16µM*	15µM*	u	12µM*	-68*	u
CCC(C)NC(=O)CCSc1nc(-c2ccc(OC)cc2)cc(C(F)(F)F)n1 (configuration not stated)	u	16µM*	x	x	x	x
CCSc1ccccc1C(=O)Nc1nc2ccccc2c(=O)[nH]1	u	21µM*	32%	u	6	15%
CCCCNC(=O)C1CC(c2c(Cl)cccc2Cl)=NO1 (configuration not stated)	9.2µM*	9.2µM*	8%	-22%	20	2%
Cc1cccc(C(=O)n2c(=S)nc3ccccn32)c1	u	u	2.5µM*	u	-8	3.2µM*
CC(C)N1CCC1(C)C(=O)Nc1cccc2ccccc12 (configuration not stated)	u	u	x	x	12	x
Cc1ccc(Nc2c(-c3ccccc3O)nc3ccc(Br)cn23)cc1	-16%	-1%	x	x	x	x
Cc1cc(C(=O)O)ccc1[C@H](N)C(=O)O	-2%	-19%	-13%	x	x	-4%
COc1ccc(COC(=O)C2=C(C)NC(=O)NC2c2cccc(OC)c2OC)cc1 (configuration not stated)	-15%	-17%	7%	-7%	4	5%
CC(c1ccon1)N(C)C(=O)c1cnn(-c2ncc3c(n2)-c2ccccc2CC3)c1C1CC1 (configuration not stated)	-11%[9.04 µM]	16µM*	x	x	x	x
O=C1[C@H](c2ccccc2)[C@@H](c2ccccc2)N1c1ccncc1	15µM*	u	x	-5%	-24	x
CC(C)(C)OC(=O)C[C@H]1C/C=C\C[C@H](CC(=O)N(CCO)Cc2ccccc2)C(=O)N[C@@H](c2ccccc2)COC1=O	u	u	x	8.2µM*	-17	x
COc1ccc(CCC(=O)N/N=C\c2cccs2)cc1	-23%	5%	20%	4%	-4	u
SMILES	TDP1 cell CPT	DT40 TDP1 no CPT	RORg inh	ELG1 repair inh	IL-1B inflam inh	VP16 counter
CC(=O)N1CCCc2cc(S(=O)(=O)N3CCC(C(=O)NCc4ccccc4Cl)CC3)ccc21	u	23µM*	x	x	x	x
Cc1cccc(-c2cnc(C(O)Cc3ccccc3)[nH]2)c1 (configuration not stated)	16µM*	u	x	x	4	x
COc1ccc(-n2[nH]c3c(cnc4ccccc43)c2=O)cc1	-5%	-1%	x	x	-21	x
CCOc1ccccc1N=NC1C(=O)N(C(N)=S)N=C1C (configuration not stated)	16µM*	3.7µM*	0.71µM*	9%	41	1µM*
Cc1cc(C)nc(N/N=C/c2ccccc2)n1	-19%	-11%	u	0%	10	17%
O=C(Cn1cnc2c(nnn2Cc2ccc(Cl)cc2)c1=O)N1CCN(c2ccccc2)CC1	18µM*	21µM*	34%	u	-10	-12%
COc1ncnc2c1NC1=C(S2)C(=NCCC(=O)O)CC(C)(C)C1	-5%	-24%	u	10%	23	18µM*
CC(C)(C)OC(=O)N1C=CCC1CN1C(=O)COCC1=O (configuration not stated)	x	x	15%	x	x	-4%
CCOC(=O)C1(Cc2cccc(OC)c2)CCN(Cc2cc(OC)ccc2OC)CC1	u	16µM*	-1%	u	-67*	1%
COc1ccc(-n2c(COc3cccc(C)c3)n[nH]c2=S)cc1	5%	2%	3.5µM*	12%	18	5µM*
Cc1ccccc1-c1noc(-c2ccccc2OCC(=O)Nc2ccccc2[N+](=O)[O-])n1	-21%	-10%	x	x	x	x
COc1ccccc1C(CNC(=O)CNC(=O)c1ccc(Cl)c(Cl)c1)N1CCCC1 (configuration not stated)	-10%	16µM*	x	10%	-6	x
CN(C)c1ccc(/C=C/c2ccnc3ccc(Cl)cc23)cc1	u	13µM*	x	x	x	x
